Reference: PubChem BioAssay
Activity calls are given as the source filed them. Unless noted, how the calls were made is not given here.

What was measured:
[1] = compounds binding Alexa647 anti-His antibody – biochemical, small-molecule microarray, 635 nm fluorescence, artefact control for SMM control protein annotation, primary screen (AID 1128); settings: higher = more signal;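 further: score merges feature fluorescence with signal-to-noise for each printed compound spot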
[2] = system: Human papillomavirus type 1a E7 protein (residues 1-88); test: HPV1a E7 small-molecule binders, primary screen, biochemical, small-molecule microarray, residues 1-88, 635 nm (AID 1129); settings: small-molecule microarray binding, fluorescence 635 nm; higher = more signal
[3] = molecular target: Focal adhesion kinase 1 (Homo sapiens) (UniProt Q05397); test: PTK2 protein binding on printed compound slides – biochemical, small-molecule microarray, 635/667 nm fluorescence, BSA, DTT, primary screen (AID 1130); settings: 635 nm fluorescence, higher = more signal;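 further: composite of spot emission at 667 nm and signal to noise over triplicate slides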
Sequence of Focal adhesion kinase 1 (Homo sapiens) (Q05397 whole entry, looked up): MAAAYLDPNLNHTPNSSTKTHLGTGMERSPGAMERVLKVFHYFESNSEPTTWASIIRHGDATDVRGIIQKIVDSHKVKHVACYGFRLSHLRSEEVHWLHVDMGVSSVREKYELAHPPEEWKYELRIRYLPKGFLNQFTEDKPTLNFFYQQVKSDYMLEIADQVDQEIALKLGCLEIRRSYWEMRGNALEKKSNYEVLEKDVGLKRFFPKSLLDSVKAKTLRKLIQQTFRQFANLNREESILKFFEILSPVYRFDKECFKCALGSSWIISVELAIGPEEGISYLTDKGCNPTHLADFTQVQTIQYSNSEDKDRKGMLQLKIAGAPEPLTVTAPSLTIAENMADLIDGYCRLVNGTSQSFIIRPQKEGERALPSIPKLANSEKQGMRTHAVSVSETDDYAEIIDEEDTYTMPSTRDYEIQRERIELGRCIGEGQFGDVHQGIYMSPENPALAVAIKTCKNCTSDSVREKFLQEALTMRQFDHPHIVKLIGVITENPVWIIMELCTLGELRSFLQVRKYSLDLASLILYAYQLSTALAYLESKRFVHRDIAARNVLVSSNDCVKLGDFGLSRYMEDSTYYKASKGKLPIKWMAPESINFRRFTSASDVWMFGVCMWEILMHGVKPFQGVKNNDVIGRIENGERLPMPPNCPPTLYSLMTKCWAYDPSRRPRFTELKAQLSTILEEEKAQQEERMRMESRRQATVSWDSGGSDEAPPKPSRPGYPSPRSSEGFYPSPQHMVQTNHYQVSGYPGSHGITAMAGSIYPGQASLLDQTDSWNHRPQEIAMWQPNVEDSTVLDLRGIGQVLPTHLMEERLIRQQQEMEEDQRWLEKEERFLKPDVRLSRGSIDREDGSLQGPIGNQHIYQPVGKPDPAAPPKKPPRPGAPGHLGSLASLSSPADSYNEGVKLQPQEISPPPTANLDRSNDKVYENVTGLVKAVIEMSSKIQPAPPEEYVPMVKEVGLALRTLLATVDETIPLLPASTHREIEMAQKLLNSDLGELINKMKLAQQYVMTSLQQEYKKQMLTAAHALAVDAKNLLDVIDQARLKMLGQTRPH

[4] = system: Fibrinogen (Alexa647-labelled); test: Alexa647-fibrinogen binding to printed small molecules – biochemical, small-molecule microarray, 635/667 nm fluorescence, artefact control for SMM control-protein annotation, profiling panel (AID 1131); settings: fibrinogen-A647 binding fluorescence, higher = more signal;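 further: z-score merges 667 nm fluorescence with per-spot signal-to-noise over triplicate slides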
[5] = molecular target: Follistatin (Homo sapiens) (UniProt P19883); test: FST protein binding to printed compounds – biochemical, small-molecule microarray, 635/667 nm fluorescence, primary screen (AID 1132); settings: 635 nm fluorescence, higher = more signal
Sequence of Follistatin (Homo sapiens) (P19883 whole entry, looked up): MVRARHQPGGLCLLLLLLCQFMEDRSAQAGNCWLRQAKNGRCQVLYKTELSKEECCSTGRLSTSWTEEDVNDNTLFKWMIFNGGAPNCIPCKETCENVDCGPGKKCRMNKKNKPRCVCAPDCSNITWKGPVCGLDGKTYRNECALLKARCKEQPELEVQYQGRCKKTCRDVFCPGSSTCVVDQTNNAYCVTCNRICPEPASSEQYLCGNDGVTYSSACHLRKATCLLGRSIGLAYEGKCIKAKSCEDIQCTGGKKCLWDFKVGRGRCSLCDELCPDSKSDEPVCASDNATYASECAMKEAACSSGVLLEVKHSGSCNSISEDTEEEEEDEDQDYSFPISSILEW

[6] = molecular target: Fibroblast growth factor 2 (Homo sapiens) (UniProt P09038); test: basic fibroblast growth factor binding to printed compounds – biochemical, small-molecule microarray, 635/667 nm fluorescence, primary screen (AID 1133); settings: FGF2, fluorescence 635/667, higher = more signal
Sequence of Fibroblast growth factor 2 (Homo sapiens) (P09038 whole entry, looked up): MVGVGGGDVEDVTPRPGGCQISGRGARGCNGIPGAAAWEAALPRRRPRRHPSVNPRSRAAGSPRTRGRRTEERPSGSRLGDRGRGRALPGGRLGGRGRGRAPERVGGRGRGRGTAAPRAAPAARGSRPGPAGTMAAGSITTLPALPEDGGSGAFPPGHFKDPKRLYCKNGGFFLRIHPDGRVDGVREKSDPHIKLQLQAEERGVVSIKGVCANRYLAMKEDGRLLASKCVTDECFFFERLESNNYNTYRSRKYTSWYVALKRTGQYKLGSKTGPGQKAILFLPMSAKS

[7] = JC-1 mitochondrial potential readout, lung cancer cells – cell-based, A549, JC-1 fluorescence, basal, 24 h, 100 nL, profiling panel (AID 1138); settings: higher = more signal;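 further: A549 lung adenocarcinoma cells under basal conditions with no added stimulus; test concentration not given here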
Lefty1 = Lefty1 protein binding to printed compounds – biochemical, small-molecule microarray, 635/667 nm fluorescence, primary screen (AID 1139); settings: fluorescence 635/667, higher = more signal
[8] = system: wheat germ agglutinin (Triticum aestivum), Alexa647-labelled; test: Alexa647-WGA lectin binding to printed small molecules – biochemical, small-molecule microarray, 635/667 nm fluorescence, artefact control for SMM control-protein annotation, profiling panel (AID 1140); settings: WGA-A647 binding, 635 nm fluorescence, higher = more signal;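 further: score merges 667 nm feature emission with signal to noise over triplicate slides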
[9] = molecular target: Luciferin 4-monooxygenase (Photinus pyralis) (UniProt P08659); test: inhibition of purified Photinus pyralis luciferase – biochemical, luminescence, purified enzyme, 2006 set, primary screen (AID 1141); settings: purified firefly luciferase, SteadyGlo luminescence, 30 min; higher = more signal, called active from +8 up or from −8 down;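 further: cell-free assay with purified firefly luciferase at 100 ng per well in PBS; test concentration not given here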
Sequence of Luciferin 4-monooxygenase (Photinus pyralis) (P08659 whole entry, looked up): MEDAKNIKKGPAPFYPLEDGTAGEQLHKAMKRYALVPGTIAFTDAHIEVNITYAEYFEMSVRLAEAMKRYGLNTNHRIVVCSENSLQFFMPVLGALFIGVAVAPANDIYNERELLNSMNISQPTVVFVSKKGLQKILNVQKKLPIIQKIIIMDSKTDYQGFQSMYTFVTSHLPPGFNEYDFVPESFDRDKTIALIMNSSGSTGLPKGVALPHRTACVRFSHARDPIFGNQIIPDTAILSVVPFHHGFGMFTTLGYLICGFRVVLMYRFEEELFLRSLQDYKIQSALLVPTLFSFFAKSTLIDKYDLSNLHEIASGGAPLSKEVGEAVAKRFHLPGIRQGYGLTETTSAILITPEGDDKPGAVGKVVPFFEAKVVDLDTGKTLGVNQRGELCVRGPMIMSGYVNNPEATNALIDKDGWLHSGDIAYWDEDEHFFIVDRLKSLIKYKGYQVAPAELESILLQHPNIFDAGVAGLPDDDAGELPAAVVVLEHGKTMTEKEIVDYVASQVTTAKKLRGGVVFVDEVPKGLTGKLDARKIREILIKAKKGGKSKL

[10] = system: Wnt5a (protein binding on small-molecule microarray); test: small molecules binding Wnt5a protein – biophysical, small-molecule microarray, 635/667 nm fluorescence, primary screen (AID 1142); settings: 635 nm fluorescence, higher = more signal;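 further: fluorescence read at 667 nm with signal to noise per printed feature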
[11] = ATP-based viability of Huh7 replicon cells – cell-based, CellTiter-Glo luminescence, basal, 48 h, cytotoxicity control for HCV replication inhibitor project, primary screen (AID 1143); settings: higher = more signal, called active from +8 up or from −8 down;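 further: Huh7 hepatoma cells carrying a hepatitis C replication reporter with no stimulus; test concentration not given here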
[12] = Pseudomonas biofilm growth suppression – PAO1 strain, BacTiter-Glo luminescence, LB-PBS, primary screen (AID 1144); settings: P. aeruginosa PAO1 biofilm, 12 h, higher = more signal
[13] = basal CRE-LacZ reporter activity in PC12 – cell-based, unstimulated, primary screen (AID 1145); settings: no forskolin, luminescence, 4.5 h, higher = more signal, called active from +8 up or from −8 down
[14] = forskolin-driven CRE-LacZ activity in PC12 – cell-based, CRE-LacZ reporter, forskolin-stimulated, primary screen (AID 1146); settings: luminescence, 4.5 h, higher = more signal, called active from +8 up or from −8 down;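 further: PC12 cells with 6xCRE LacZ reporter stimulated by forskolin 10 µM; beta-galactosidase reporter signal reflecting CREB driven transcription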
[15] = molecular target: Streptavidin (Streptomyces avidinii) (UniProt P22629); test: compounds binding control protein streptavidin – biophysical, small-molecule microarray, 635/667 nm fluorescence, artefact control for SMM compound annotation, primary screen (AID 1147); settings: higher = more signal;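 further: signal reflects streptavidin binding to arrayed compounds as a control protein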
Sequence of Streptavidin (Streptomyces avidinii) (P22629 whole entry, looked up): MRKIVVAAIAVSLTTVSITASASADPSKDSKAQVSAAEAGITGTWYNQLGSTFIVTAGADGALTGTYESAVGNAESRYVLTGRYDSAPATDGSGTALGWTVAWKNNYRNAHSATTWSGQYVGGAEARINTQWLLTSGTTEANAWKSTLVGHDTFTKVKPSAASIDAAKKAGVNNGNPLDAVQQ

[16] = probe aInhba binding on compound microarray – biochemical, small-molecule microarray, 635/667 nm fluorescence, primary screen (AID 1148); settings: higher = more signal;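 further: score merges 667nm spot fluorescence with signal-to-noise for antibody binding to printed compounds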
Torsin-1A (Homo sapiens) [17] = molecular target: Torsin-1A (Homo sapiens) (UniProt O14656); test: TOR1A wild-type binding on microarray – cell lysate, small-molecule microarray, lysate, 635/667 nm, primary screen (AID 1149); settings: COS7 hTOR1A-WT lysate, 635 nm fluorescence, higher = more signal
Sequence of Torsin-1A (Homo sapiens) (O14656 whole entry, looked up): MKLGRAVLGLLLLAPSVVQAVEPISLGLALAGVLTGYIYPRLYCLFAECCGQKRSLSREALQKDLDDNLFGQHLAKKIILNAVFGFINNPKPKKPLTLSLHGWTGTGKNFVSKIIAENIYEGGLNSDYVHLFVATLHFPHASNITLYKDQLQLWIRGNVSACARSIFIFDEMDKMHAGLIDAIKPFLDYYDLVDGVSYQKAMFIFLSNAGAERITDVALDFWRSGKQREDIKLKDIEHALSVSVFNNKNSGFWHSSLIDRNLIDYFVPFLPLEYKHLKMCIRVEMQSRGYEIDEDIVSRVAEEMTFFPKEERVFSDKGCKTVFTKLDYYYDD

Torsin-1A (Homo sapiens) [18] = molecular target: Torsin-1A (Homo sapiens) (UniProt O14656); test: torsin A mutant lysate binding on microarrays – cell lysate, small-molecule microarray, COS7 lysate, 635/667 nm fluorescence, primary screen (AID 1150); settings: COS7 hTOR1A mutant lysate, 635 nm fluorescence, higher = more signal;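 further: score pools 667 nm emission and signal to noise measuring lysate protein binding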
[19] = system: Sonic hedgehog protein (Shh); test: Sonic hedgehog microarray binding compounds – biochemical, small-molecule microarray, 635/667 nm fluorescence, primary screen (AID 1151); settings: 635 nm fluorescence, higher = more signal;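 further: Shh protein binding to compounds spotted on small-molecule microarray slides; score combines spot fluorescence intensity with signal-to-noise across triplicate slides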

Row | Structure (SMILES) | composite z-score [1] | composite z-score [2] | composite z-score [3] | composite z-score [4] | composite z-score [5] | composite z-score [6] | z-score [7] | composite z-score (Lefty1) | composite z-score [8] | z-score [9] | composite z-score [10] | z-score [11] | z-score [12] | z-score [13] | z-score [14] | composite z-score [15] | composite z-score [16] | composite z-score (Torsin-1A (Homo sapiens) [17]) | composite z-score (Torsin-1A (Homo sapiens) [18]) | composite z-score [19]
1 | OCc1ccc(-c2cc[n+](Cc3cccc(OC(F)(F)F)c3)cc2)cc1 | 2.33 | 1.07 | 0.0665 | 0.708 | 1.45 | 1.25 | -0.884 | 1.47 | 0.528 | 0.194 (inactive) | 0.252 | -1.64 (inactive) | -0.473 (inactive) | -0.374 (inactive) | -0.119 (inactive) | 1.24 | -0.0221 | 1.18 | 1.12 | 1.98
2 | COC(=O)[C@]1(Cc2ccccc2CN=[N+]=[N-])N=C(c2ccc(OCCCO)cc2)O[C@@H]1c1ccccc1CN=[N+]=[N-] | 1.12 | 1.15 | 0.392 | 0.518 | 1.17 | 0.838 | 1.02 | -0.222 | 0.609 | -1.41 (inactive) | 0.749 | -4.12 (inactive) | -0.247 (inactive) | 1.6 (inactive) | -1.01 (inactive) | -0.908 | -0.0471 | -0.355 | -0.27 | 0.353
3 | COCCOC(=O)N1C(=O)[C@@]2(c3cc(C#CCC(C(=O)OC)C(=O)OC)ccc31)[C@H](c1ccc(OCCO)cc1)N1[C@H](c3ccccc3)[C@H](c3ccccc3)OC(=O)[C@H]1[C@@H]2C(N)=O | 1.38 | 1.2 | 1.16 | 0.924 | 1.28 | 1.13 | -0.921 | 0.484 | 0.386 | -1.23 (inactive) | 0.0271 | -1.29 (inactive) | 0.719 (inactive) | 0.892 (inactive) | 1.64 (inactive) | 0.576 | 0.13 | 0.337 | 1.01 | 0.989
4 | COCCCNC(=O)[C@@H]1c2ccccc2C(=O)N(c2ccc(C)cn2)[C@H]1c1ccc(CO)cc1 | -0.346 | -1.11 | -1.24 | -1.04 | -1.25 | -2.41 | -0.758 | -1.03 | 0.0195 | 0.195 (inactive) | -1.53 | -0.17 (inactive) | -0.894 (inactive) | -0.374 (inactive) | -0.563 (inactive) | -1.6 | -0.159 | -2.83 | -2.65 | -1.2
5 | COc1ccc([Si](C)(C)[C@H]2[C@H](CC(=O)N3CCC[C@H]3CO)O[C@@]3(C(=O)N(Cc4ccc(N5C(=O)c6cccc7cccc5c67)cc4)c4ccccc43)[C@@H]2C)cc1 | 1.7 | 1.17 | 1.18 | 0.864 | 1.07 | 1.21 | 0.285 | 1.48 | 0.682 | 0.0355 (inactive) | 0.213 | -3.73 (inactive) | 0.0403 (inactive) | 0.543 (inactive) | -0.594 (inactive) | 0.197 | 0.134 | 0.81 | 0.397 | 2.05
6 | CN(C)CCCCCCNC(=O)[C@@H]1C[C@@H]2C(=O)NCC(=O)N2[C@@H]1c1ccc(O)cc1 | 2.07 | 1.18 | 1.28 | 0.842 | 1.42 | 1.65 | -0.736 | 1.68 | 0.974 | 0.335 (inactive) | 0.781 | -0.981 (inactive) | -0.162 (inactive) | 0.147 (inactive) | 0.625 (inactive) | 0.28 | -0.102 | 0.97 | 1.32 | 1.93
7 | CC(C)CNC(=O)[C@@]1(c2ccc([N+](=O)[O-])cc2)CC(=O)N(C(C)C)[C@@H]1c1ccc(CO)cc1 | 0.217 | -0.467 | -0.362 | -1.2 | 0.272 | -1.25 | -0.0836 | -0.455 | 0.486 | 1.18 (inactive) | -0.618 | -4.3 (inactive) | -1.28 (inactive) | -1.06 (inactive) | 0.107 (inactive) | -1.19 | -0.233 | -0.486 | -1.29 | 0.225
8 | CC(C)c1ccc(NN2C(C(O)c3ccccn3)C=CC3C(=O)N(c4ccccc4)C(=O)C32)cc1 (stereo not given) | 0.75 | 1.28 | 0.405 | 0.947 | 1.28 | 1.48 | 1.14 | 1.18 | 0.976 | -1.5 (inactive) | 1.01 | 0.0489 (inactive) | -0.997 (inactive) | 0.0501 (inactive) | 0.792 (inactive) | 0.608 | 0.46 | 1.55 | 2.09 | 1.98
9 | COc1ccc(C(=O)Nc2ccc(CN3C(=O)[C@@]4(O[C@@H](CC(=O)N5Cc6ccccc6C[C@H]5CO)[C@H]([Si](C)(C)c5ccc(OC)cc5)[C@H]4C)c4ccccc43)cc2)cc1 | 0.299 | 1.13 | 1.2 | 0.724 | 1.33 | 1.33 | 1.29 | 1.62 | 0.365 | 0.0093 (inactive) | 0.206 | -3.32 (inactive) | 0.127 (inactive) | 0.381 (inactive) | 0.281 (inactive) | -0.145 | -0.154 | 1.31 | 0.002 | 1.62
10 | CC(=O)NCCCC[C@@H]1NC(=O)[C@H]2C[C@@H](C(=O)NCCCCCN)[C@@H](c3cccc(OCCO)c3)N2C1=O | 2.38 | 0.759 | 1.38 | 0.829 | 0.763 | 0.275 | 0.0821 | 0.279 | 1.1 | -0.0548 (inactive) | 0.292 | -0.532 (inactive) | 0.00194 (inactive) | -0.675 (inactive) | -1.44 (inactive) | 0.688 | -0.102 | 0.455 | 0.0709 | -0.0725
